# Rows were chosen to be rich in hits. Some 2% of all compounds tested hit in one or more screens of this group.
# NadD block = inhibitors of Staphylococcus aureus NadD. purified NadD enzyme, colorimetric absorbance read-out. inhibition, % at 20 µM. 360,000 compounds, 0.78% hits. AID 602399; in the data active = inhibition above about 26%
# ARNT TACC3 PPI = disruptors of human ARNT/TACC3 interaction | inhibition, % at 9.99 µM | 390,000 compounds, 0.66% hits | AlphaScreen His-ARNT PAS-B/GST-TACC3 binding, luminescence; TACC3 fragment carries E629A point mutation | Q9Y6A5;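 active = mean inhibition of replicates at least 50% and at least half of replicates each reaching 50%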
# sPLA2-III inh = Inhibits HGIII-sPLA2 liposome hydrolysis, primary screen; inhibition, % at 12.2 µM; QFRET BODIPY PC-A2 liposome hydrolysis, fluorescence; Q9NZ20; 370,000 compounds, 0.56% hits;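 active = inhibition above mean plus 3 SD of compounds lying within the high and low control bounds, cut at about 19% in these data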
# DAGLB inhibitor = diacylglycerol lipase beta (human) inhibition. 340,000 compounds, 0.059% hits. inhibition, % at 5.17 µM. HEK293T DAGLB membrane lysate, EnzChek fluorogenic substrate; in the data active = inhibition above about 34%
# Target sequence (Q8NCG7 whole entry, looked up): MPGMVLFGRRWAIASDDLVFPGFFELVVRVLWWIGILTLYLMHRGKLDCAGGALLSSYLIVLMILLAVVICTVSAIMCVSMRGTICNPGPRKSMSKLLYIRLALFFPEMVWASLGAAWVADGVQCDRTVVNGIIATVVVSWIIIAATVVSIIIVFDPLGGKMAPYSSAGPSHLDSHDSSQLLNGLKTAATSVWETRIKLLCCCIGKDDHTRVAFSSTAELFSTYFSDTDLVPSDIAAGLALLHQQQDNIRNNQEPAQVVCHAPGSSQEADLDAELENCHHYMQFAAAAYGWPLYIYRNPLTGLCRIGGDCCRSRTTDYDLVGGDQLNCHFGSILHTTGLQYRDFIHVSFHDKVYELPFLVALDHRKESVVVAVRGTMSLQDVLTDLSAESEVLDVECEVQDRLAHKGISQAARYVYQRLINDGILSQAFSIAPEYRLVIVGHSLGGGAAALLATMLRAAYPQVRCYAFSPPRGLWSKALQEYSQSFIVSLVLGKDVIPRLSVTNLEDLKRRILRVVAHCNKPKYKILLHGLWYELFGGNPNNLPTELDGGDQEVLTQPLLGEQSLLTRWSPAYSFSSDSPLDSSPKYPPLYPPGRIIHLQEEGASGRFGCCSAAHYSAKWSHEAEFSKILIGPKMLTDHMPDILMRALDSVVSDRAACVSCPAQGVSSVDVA
# Neddylation inh = cullin neddylation inhibition. P61081+Q13564. TR-FRET cullin neddylation, biochemical. inhibition, % at 25 µM. 360,000 compounds, 0.58% hits; in the data active = inhibition above about 36%
# Numbers stand for hits; i = inactive; nt = no result shown; + = active, no number.
SMILES,NadD block,ARNT TACC3 PPI,sPLA2-III inh,DAGLB inhibitor,Neddylation inh
COCc1cc(C)nc2sc(C(=O)N3CCCC3)c(N)c12,i,i,i,i,i
COC1=C/C(=C/c2c(O)c(C#N)c3ccccn23)C=CC1=O,i,i,i,i,39
C[C@H]1CN([C@@H](C)CO)C(=O)Cc2cc(NC(=O)C3CCCCC3)ccc2O[C@H]1CN(C)S(=O)(=O)c1ccccc1,nt,i,nt,nt,nt
O=C(Nc1ccc(N2CCCC2)cc1)c1ccc(Cl)cc1Cl,i,i,i,i,i
CCOc1ccc2c(c1)C(=O)C(=O)N2CC1COc2ccccc2O1 (configuration not stated),i,i,i,i,i
C[C@@H]1CCCCO[C@@H](CN(C)S(C)(=O)=O)[C@@H](C)CN([C@H](C)CO)C(=O)c2cc(NC(=O)Nc3ccc(F)cc3)ccc2O1,nt,i,nt,nt,nt
NC(=O)c1nsc(C(=O)N(c2ccccc2)C(C(=O)NCC2CCCO2)c2ccc3ncccc3c2)c1N (configuration not stated),i,i,i,i,nt
COc1ccc(/C=C2\SC(=O)N(CC(=O)NNC(=O)c3ccccc3O)C2=O)cc1,i,i,i,i,i
COc1ccc(Cc2nnc(N=Nc3c(O)[nH]c4ccc(Br)cc34)[nH]c2=O)cc1,38,i,i,i,i
Oc1c(/C=C/C=C/C=Nc2ccccc2)sc(=S)n1Cc1ccccc1,32,nt,i,nt,i
COc1ccc(NC(=O)Nc2cccc3c2O[C@H](CN(C)S(=O)(=O)c2ccccc2)[C@@H](C)CN([C@@H](C)CO)C3=O)cc1,nt,i,nt,nt,nt
CCOn1c(=O)c[n+]([O-])c2ccccc21,i,i,i,i,49
O=C(CCCn1c(=O)oc2ccccc21)N1CCc2ccccc2C1,i,+,i,i,i
Cc1cc(-c2csc(N)n2)c(C)n1CCc1ccccc1,i,i,i,i,i
Nc1ccc2nc(CCCCCCCCc3nc4ccc(N)cc4[nH]3)[nH]c2c1,i,i,i,i,i
CO[C@H](CN(C)Cc1cc(F)ccc1F)[C@@H](C)CN([C@@H](C)CO)S(=O)(=O)c1ccc(F)cc1,nt,i,nt,nt,nt
COc1ccc(OC)c(/C=C/C(=O)OCC(=O)NCc2ccco2)c1,i,i,i,i,41
C[C@H]1CCCCO[C@H](CN(C)Cc2ccncc2)[C@@H](C)CN([C@@H](C)CO)C(=O)c2cc(NC(=O)c3ccccc3)ccc2O1,nt,i,nt,nt,nt
CCn1c(SCC(=O)Nc2cccc(NC(C)=O)c2)nnc1-c1ccco1,i,i,i,i,i
C/C(=N\Nc1nnc(C)c(=O)[nH]1)C(=O)O,i,66,i,i,i
C/C(=N\NC(=O)c1nnn(-c2nonc2N)c1CN1CCCCC1)c1ccccc1O,i,i,i,i,41
Cn1c(SSc2ccc(-c3cccnc3)n2C)ccc1-c1cccnc1,i,17,i,i,i
O=C(C[C@@H]1CC[C@@H]2[C@H](COC[C@H](O)CN2Cc2ccccc2F)O1)N[C@H]1CCN(Cc2ccccc2)C1,nt,i,nt,nt,nt
O=C(Nc1nnc(-c2ccco2)o1)c1cccc(Cl)c1,i,i,i,i,i
COc1cc(CNCc2cccnc2)ccc1OCC(=O)NC(C)(C)C,i,i,i,i,i
SMILES,NadD block,ARNT TACC3 PPI,sPLA2-III inh,DAGLB inhibitor,Neddylation inh
CCn1c(SCC(=O)Nc2cc(NC(C)=O)ccc2OC)nnc1-c1ccccn1,i,50,i,i,i
Cc1[nH]n(C(N)=S)c(=O)c1N=Nc1cccc([N+](=O)[O-])c1C,i,i,nt,i,i
CCS(=O)(=O)N[C@H]1C=C[C@@H](CC(=O)N2CCCCC2)O[C@H]1CO,nt,i,nt,nt,nt
CCCNC(=O)[C@H]1[C@H](CO)[C@H]2Cn3c(ccc(-c4ccc(F)cc4)c3=O)[C@H]2N1CC1CC1,nt,i,nt,nt,nt
C[C@@H]1CN([C@H](C)CO)C(=O)Cc2cc(NC(=O)Cc3ccccc3)ccc2O[C@@H]1CN(C)S(=O)(=O)c1cn(C)cn1,nt,i,nt,nt,nt
O=C1NC(=Nc2ccccc2)S/C1=C\c1cccn1-c1ccccc1,38,i,i,i,i
O=S(=O)(NC1CCN(Cc2ccc(OCCO)cc2)CC1)c1cc(Cl)ccc1Cl,nt,i,nt,nt,nt
Cc1nc2ccccc2n1CC(=O)N/N=C\c1ccccn1,i,40,i,i,i
CN1CCN(C(=O)C2=C[C@H](C3CC3)C[C@H](OCCCCO)O2)CC1,nt,i,nt,nt,nt
COc1ccc(NS(=O)(=O)c2cccc(C(=O)NN=Cc3ccc(O)c(OC)c3)c2)cc1,i,i,i,i,i
O=C(N/N=C/c1ccccn1)c1sc2ccccc2c1Cl,i,55,i,i,i
COc1cc(CNCc2ccccn2)ccc1OCC(=O)NC(C)(C)C,i,82,i,i,i
O=C(CSc1ccc(-c2ccccn2)nn1)c1ccc([N+](=O)[O-])cc1,i,52,i,i,i
C#CCOCCOCCOCCNc1nc(N2CCN(C(=O)CCCCCCCCCCNC(=O)Cn3cc(C[C@@H](C)O)nn3)CC2)nc(N2CCN(C(=O)CCCCCCCCCCNC(=O)[C@H](CCCN=C(N)N)n3cc(C[C@@H](C)CC)nn3)CC2)n1,38,i,nt,i,i
N=C1/C(=C/c2ccc(-c3cccc(C(=O)O)c3)o2)C(=O)N=C2SC=C(c3ccccc3)N12,61,i,i,i,i
CCCNC(=O)[C@@H]1[C@@H](CO)[C@@H]2Cn3c(ccc(C4=CCCC4)c3=O)[C@H]1N2C(=O)CC,nt,i,nt,nt,nt
CN(C(=O)COC(=O)c1nc(-c2ccccc2)n(-c2ccccc2)n1)C1CCS(=O)(=O)C1 (configuration not stated),i,i,i,i,i
O=C(COC(=O)/C=C/c1cccc(Br)c1)NCc1ccco1,i,i,i,i,i
O=[N+]([O-])c1ccc(O)c(-c2nn[nH]n2)c1,i,64,i,i,i
C#CCOCCOCCOCCNc1nc(N2CCN(C(=O)CCCCCCCCCCNC(=O)[C@H](CO)n3cc(CCCSC)nn3)CC2)nc(N2CCN(C(=O)CCCCCCCCCCNC(=O)[C@H](CCCN=C(N)N)n3cc(C[C@@H](C)CC)nn3)CC2)n1,62,i,nt,i,i
Oc1ccc2ccccc2c1/C=N/Nc1nnc(-c2ncc[nH]2)c2ccccc12,51,i,i,i,i
O=C(CNC(=O)C1COc2ccccc2O1)N/N=C/c1ccc(O)cc1O (configuration not stated),i,94,i,i,i
COCC(=O)Nc1ccc2c(c1)C(=O)N(C)C[C@H](OC)[C@H](C)CN(C(=O)CC1CC1)[C@H](C)CO2,nt,i,nt,nt,nt
CCc1ccc(NC(=O)CSc2ccc(-c3ccccn3)nn2)cc1,i,51,i,i,i
CCOC(=O)c1ccccc1NC(=O)CSc1ccc(-c2ccccn2)nn1,i,64,i,i,i
CCCCN(C)Cc1c(O)ccc2c(-c3ccccc3)cc(=O)oc12,i,i,i,i,nt
O=C(NCC[C@H]1CC[C@H](NC(=O)C2CCC2)[C@H](CO)O1)c1cnccn1,nt,i,nt,nt,nt
CCn1c(SCC(=O)Nc2ccc3c(c2)c2ccccc2n3CC)nnc1-c1ccco1,63,i,i,i,i
Cn1c(=O)c(-c2ccccc2N)nc2ccccc21,i,i,i,i,i

# Source: PubChem BioAssay
